We go through 37 compounds from PubChem BioAssay (NCATS).

Each structure is given as a SMILES string. Several values for one entry are separate records, joined by “and”; a condition that tells them apart may be missing. Equal entries are not always repeated. Records with an inconclusive call do not appear. Activity calls are given as the source filed them.
% is scaled to controls: 0 for no effect and ±100 for the full control effect.

Retinoic acid receptor RXR-alpha (Homo sapiens), sequence (P19793 whole entry, looked up): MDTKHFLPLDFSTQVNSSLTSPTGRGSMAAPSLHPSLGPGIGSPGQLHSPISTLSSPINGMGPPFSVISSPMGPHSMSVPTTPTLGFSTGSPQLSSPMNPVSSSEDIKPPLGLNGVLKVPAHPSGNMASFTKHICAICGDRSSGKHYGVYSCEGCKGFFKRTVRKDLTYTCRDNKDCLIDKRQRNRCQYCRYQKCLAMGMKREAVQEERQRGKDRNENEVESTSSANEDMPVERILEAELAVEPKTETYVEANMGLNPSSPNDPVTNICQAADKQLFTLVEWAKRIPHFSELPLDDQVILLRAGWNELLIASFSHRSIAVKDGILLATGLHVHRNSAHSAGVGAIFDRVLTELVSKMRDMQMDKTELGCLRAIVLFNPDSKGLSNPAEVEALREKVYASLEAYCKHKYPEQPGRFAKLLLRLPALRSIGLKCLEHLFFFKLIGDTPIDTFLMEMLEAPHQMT
Thyroid hormone receptor beta (Homo sapiens), sequence (P10828 whole entry, looked up): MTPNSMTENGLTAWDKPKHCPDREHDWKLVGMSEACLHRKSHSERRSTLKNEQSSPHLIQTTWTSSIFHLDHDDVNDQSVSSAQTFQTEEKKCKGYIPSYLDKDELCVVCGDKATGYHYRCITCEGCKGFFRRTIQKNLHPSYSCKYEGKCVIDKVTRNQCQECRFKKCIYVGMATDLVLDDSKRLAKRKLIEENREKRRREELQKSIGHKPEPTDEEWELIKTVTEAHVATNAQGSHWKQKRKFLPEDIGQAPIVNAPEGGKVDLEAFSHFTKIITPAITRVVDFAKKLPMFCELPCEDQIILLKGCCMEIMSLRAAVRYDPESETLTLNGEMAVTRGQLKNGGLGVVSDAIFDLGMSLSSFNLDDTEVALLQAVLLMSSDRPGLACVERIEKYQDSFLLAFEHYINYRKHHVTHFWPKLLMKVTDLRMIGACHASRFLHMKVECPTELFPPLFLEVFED

The first assay concerns the target Retinoic acid receptor RXR-alpha (Homo sapiens) (UniProt P19793). Kind of assay: qHTS assay for small molecule antagonists of retinoid X receptor alpha signaling (AID 588546; active = well fitted inhibition curve with a large enough effect in the signal ratio, with a control signal flat, not every such curve was filed as active; the % refers to the signal ratio). The settings on record: HEK293T RXRa-UAS-bla, beta-lactamase ratio, antagonist mode. The gist of the method: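 Beta-lactamase reporter inhibition, read as CCF4 fluorescence ratio (ex 405, em 460/530 nm) after 2 h at RT. HEK293T UAS-bla cells, 2500/well, were stimulated with 9-cis-RA at 500 or 100 nM final alongside test compound for 18 h at 37 C.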
With `Oc1cccc(Cl)c1Cl`, the max response was -5.77% (inactive).

On to `CCC/C=N/O`, for which the max response was -0.259% (inactive).

For `Nc1cccc2ccccc12`, the max response was -9% (inactive).

For `Cc1cnc[nH]1`, the max response is 4.17% (inactive).

Regarding `CN(C)N=O`, the max response was -0.776% (inactive).

For the compound `COc1c(C(C)(C)C)cc([N+](=O)[O-])c(C)c1[N+](=O)[O-]`, the max response was -14.3% (inactive).

Take `C=C(Cl)CCl`: the max response was -0.897% (inactive).

In the case of `ClCCOCOCCCl`, the max response was -0.285% (inactive).

As for `CC(C)(Cl)[N+](=O)[O-]`, the max response was 5.8% (inactive).

Take `Cl/C=C/Cl`: the max response was 6.16% (inactive).

As to `C1CC2OC2CC1C1CO1` (stereo not given), the max response was 10.1% (inactive) and -3.3% (inactive).

With `Oc1c(Cl)cccc1Cl`, the max response is 27.8% (inactive).

As for `ClCCOCCCl`, the max response was 4.16% (inactive).

Turning to `Cl/C=C\Cl`, the max response was -5.23% (inactive).

As for `CCBr`, the max response is 2.77% (inactive).

As to `O=[N+]([O-])c1ccc(Cl)c(Cl)c1Cl`, the max response was 7.17% (inactive).

With `N#CCCC#N`, the max response was 23.2% (inactive).

Turning to `Cc1ccccc1[N+](=O)[O-]`, the max response was 10.9% (inactive).

On to `OCCBr`, for which the max response is 2.44% (inactive).

Turning to `C=CC(=O)OCCN(C)C`, the max response was 5.11% (inactive).

As for `CC(C)(C)C(O)(CCc1ccc(Cl)cc1)Cn1cncn1` (stereo not given), the max response was -23.2% (inactive) and -32.6% (inactive).

With `N#CCCCCC#N`, the max response is 12.5% (inactive).

For `CCCCCC[N+](=O)[O-]`, the max response was -13.3% (inactive).

On to `OCC(Cl)CCl` (stereo not given), for which the max response was -4.6% (inactive).

Turning to `COc1ccc(C=O)cc1`, the max response was 14.5% (inactive).

In the case of `Nc1ccc(Cl)c(Cl)c1`, the max response is -9.29% (inactive).

On to `CC(=O)CCC(C)=O`, for which the max response was 0.643% (inactive).

With `C=CC(=O)OCC(CC)CCCC` (stereo not given), the max response was 4.48% (inactive) and -16.9% (inactive).

Another assay addresses Thyroid hormone receptor beta (Homo sapiens) (UniProt P10828). The assay is described as follows: qHTS assay for small molecule antagonists of thyroid hormone receptor beta signaling (AID 588547; active = well fitted inhibition curve with a large enough effect in the signal ratio, with a control signal flat, not every such curve was filed as active; the % refers to the signal ratio;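 also: cells stimulated with 0.4 nM T3 agonist during compound exposure; series mostly up to about 77 µM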). The settings on record: TR-UAS-bla HEK293, beta-lactamase ratio, antagonist mode, 18 h. The essentials:
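TR-UAS-bla GripTite HEK293 cells in 2% charcoal/dextran FBS medium were preincubated 4 h at 37 C, given compound (0.59 nM to 92 uM) plus 0.4 nM T3 (final) for 18 h, then CCF4 for 2 h at RT; Hill fit gave IC50.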
(In general: In qHTS, concentration-response curves come from the screen itself.)
With `Oc1cccc(Cl)c1Cl`, the activity change % (negative = inhibition) is 9.41% (inactive).

`CCC/C=N/O`: the activity change % (negative = inhibition) is 3.59% (inactive).

For the compound `Nc1cccc2ccccc12`, the activity change % (negative = inhibition) is 1.61% (inactive).

As for `Cc1cnc[nH]1`, the activity change % (negative = inhibition) was 8% (inactive).

`COc1c(C(C)(C)C)cc([N+](=O)[O-])c(C)c1[N+](=O)[O-]`: the activity change % (negative = inhibition) is 24.1% (inactive).

For the compound `C=C(Cl)CCl`, the activity change % (negative = inhibition) was 0.727% (inactive).

Turning to `ClCCOCOCCCl`, the activity change % (negative = inhibition) was 10.8% (inactive).

As to `CC12CC1(C)C(=O)N(c1cc(Cl)cc(Cl)c1)C2=O` (stereo not given), the activity change % (negative = inhibition) is 4.26% (inactive) and 9.02% (inactive).

As to `CC(C)(Cl)[N+](=O)[O-]`, the activity change % (negative = inhibition) is 9.2% (inactive).

As to `Cl/C=C/Cl`, the activity change % (negative = inhibition) was -4.77% (inactive).

Take `CCCCOCC1CO1` (stereo not given): the activity change % (negative = inhibition) was 12.9% (inactive).

As to `O=C(O)c1cccc(Cl)c1`, the activity change % (negative = inhibition) was 7.72% (inactive).

For `C1CC2OC2CC1C1CO1` (stereo not given), the activity change % (negative = inhibition) was 7.88% (inactive).

Consider `Brc1cccc(-c2ccccc2)c1`, for which the activity change % (negative = inhibition) is 0.106% (inactive).

Turning to `ClCCOCCCl`, the activity change % (negative = inhibition) is 0.0195% (inactive).

In the case of `CCNCC`, the activity change % (negative = inhibition) was 15.3% (inactive).

Regarding `CC(C)C#N`, the activity change % (negative = inhibition) was -3.27% (inactive).

Regarding `Cl/C=C\Cl`, the activity change % (negative = inhibition) was 0.348% (inactive).

On to `CCBr`, for which the activity change % (negative = inhibition) is -4.65% (inactive).

As for `N#CCCC#N`, the activity change % (negative = inhibition) was 5.23% (inactive).

For `Cc1ccccc1[N+](=O)[O-]`, the activity change % (negative = inhibition) is 6.46% (inactive).

In the case of `C=CC(=O)OCCN(C)C`, the activity change % (negative = inhibition) was -23.4% (inactive).

As for `CC(C)(C)C(O)(CCc1ccc(Cl)cc1)Cn1cncn1` (stereo not given), the activity change % (negative = inhibition) was -8.05% (inactive) and 4.64% (inactive).

For `N#CCCCCC#N`, the activity change % (negative = inhibition) is -18.7% (inactive).

On to `CN=C=O`, for which the activity change % (negative = inhibition) was -7.41% (inactive).

Turning to `CCCCCC[N+](=O)[O-]`, the activity change % (negative = inhibition) was -9.74% (inactive).

In the case of `OCC(Cl)CCl` (stereo not given), the activity change % (negative = inhibition) is -13.6% (inactive).

For `COc1ccc(C=O)cc1`, the activity change % (negative = inhibition) was 19.4% (inactive).

Take `Nc1ccc(Cl)c(Cl)c1`: the activity change % (negative = inhibition) is 2.33% (inactive).

In the case of `CC(=O)[O-].CC(=O)[O-].CC(=O)[O-].[Cr+3]`, the activity change % (negative = inhibition) is 2.34% (inactive).

Take `CC(=O)CCC(C)=O`: the activity change % (negative = inhibition) was 15% (inactive).

Turning to `CC(C#N)CCC#N` (stereo not given), the activity change % (negative = inhibition) was 9.23% (inactive).
